Compound activity: PubChem, National Center for Advancing Translational Sciences (NCATS)
Sm TGR inh: S. mansoni TGR enzyme inhibition; Potency, µM (series often up to 114 µM), for the others: at the top dose activity change, negative = inhibition, most hits filed as inhibitors; purified TGR, DTNB reduction, TNB absorbance 405 nm; AID 485364; 3% of 360,000 active; Q962Y6; note: potency is the fitted concentration of half-maximal effect; % is set by controls: 0 for no effect and ±100 for the full control effect; nearly all actives have a fitted effect of over 60% in size
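TGR 20 nM + NADPH 100 uM (dispensed conc.), cpd preinc 15 min RT; start with NADPH (500 uM addition) then DTNB (15 mM addition). Kinetic TNB absorbance, 405 nm filter. Four-parameter Hill fit across titration.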
CHX counter: counter-screen for Shiga toxin inhibitors: cycloheximide protein synthesis inhibition; 12% of 300,000 active; max response, %; cell reporter, cycloheximide protein synthesis inhibition counterscreen; in the data active = max response mostly above about 13%, no sharp cut-off; inactive = mostly below about 14%; note: read at 38.3 µM for the half of the compounds with a filed dose; 0% is about no effect
NS1 function inh: influenza NS1 inhibition. 0.4% of 270,000 active. AID 2326. Potency, µM (doses to about 46.1 µM), inactives show top-dose activity, positive = more growth; calls by dose curve; note: potency is the fitted concentration of half-maximal effect; actives are rising curves; nearly all actives have a fitted effect of over 50% in size
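Read-out: OD600 growth recovery of NS1-expressing budding yeast. Cells grown overnight at 30C in -URA glucose medium, washed, resuspended and diluted 1:100 in 2% galactose assay medium, pH 6.0. Same strain lacking NS1 served as positive control.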
Pf growth 96h: P. falciparum growth inhibition at 96 hour, primary screen for plastid delayed-death inhibitors; P. falciparum luciferase reporter growth, 96 h; Potency, µM (top dose mostly 28.7 µM), for inactives: at the top dose activity change, negative = inhibition, usual class: inhibitors; 6.9% of 320,000 active; AID 504834; note: potency is the fitted concentration of half-maximal effect; % is set by controls: 0 for no effect and ±100 for the full control effect
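Luminescence readout: decreased luciferase signal marks inhibited growth of reporter-expressing P. falciparum in infected red cells (2% hematocrit, 0.05% parasitemia final), exposed to compound two generations (96 h, 37 C, 5% CO2).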
Pf growth 48h: P. falciparum growth inhibition at 48 hours (one generation); P. falciparum luciferase growth in erythrocytes, 48 h; Potency, µM (titrated, usually from 28.7 µM), for the others: top-dose activity change, negative = inhibition, hits mostly inhibitors; 5.9% of 310,000 active; note: potency is the fitted concentration of half-maximal effect; % is set by controls: 0 for no effect and ±100 for the full control effect
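Cell-based growth assay: transgenic P. falciparum expressing firefly luciferase, cultured in red cells within RPMI 1640 containing 0.5% w/v Albumax, 24 mM bicarbonate and gentamycin. A drop in luciferase activity indicates inhibition.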
Shiga inhibitor: blocks Shiga toxin action in Vero cells; Vero cells, Shiga toxin protein synthesis inhibition reporter; inhibition, % at 38.7 µM; 9.2% of 290,000 active; AID 2315; in the data active = inhibition mostly above about 28%, no sharp cut-off; inactive = mostly below about 43%; note: 0% is about no effect
* hit, by the source's call; i = inactive; ? = inconclusive; · = no result shown; ! = repeats disagree; [ ] = another dose, or the depositor's remark. Shown are actives, neighbours in structure and some others; about 21% of the full set was active somewhere. Unless noted, calls come from the whole dose curve; as a rule, active = well fitted curve in the direction sought with a large enough effect; inconclusive = small, poorly fitted or top-dose-only effect, or another doubt; inactive = no such curve, though single readings can be large; an effect the other way counts as inactive or inconclusive.

SMILES	Sm TGR inh	CHX counter	NS1 function inh	Pf growth 96h	Pf growth 48h	Shiga inhibitor
COc1ccccc1NC(=S)NNC(=O)c1nn(C)c(C)c1Cl	-17%	34*	4%	13%	·	30
Cc1cc(NC(=O)CSc2ccc(Cl)cc2)no1	-5%	9	?	?	-14%	11
CCN(CCn1cccn1)C(=O)CCc1nnc(C2CCCCC2)o1	3%	12*	1%	-9%	-20%	38*
COc1ccc(CNc2nc3c(c(=O)n(Cc4ccc(Cl)cc4)c(=O)n3C)n2C)cc1	-4%	2	10%	?	2.6µM*	-11
CC(c1nnnn1C(C)(C)C)N(Cc1cccnc1)Cc1ccccc1Cl (configuration not stated)	4%	-4	2%	·	13µM*	-16
CCCCOc1ccc(/C=C/C(=O)OCC(=O)N2CC(=O)Nc3ccccc32)cc1OCC	2%	10	7%	?	10µM*	5
CC1CCN(C(=S)SCc2nc(N)nc(Nc3ccccc3)n2)CC1	-14%	25*	-3%	-26%	-24%	35*
CC(=O)NC(Cc1ccccc1)C(=O)OCC(=O)c1ccccc1 (configuration not stated)	-5%	-2	-34%	131%	8%	-1
CC(C)CCn1c(=O)[nH]c2ccccc21	15%	-1	2%	15%	1%	1
CCN(CC)CCCNC(=O)c1ccc(Cn2c(SCc3ccccc3)nc3cccnc32)cc1	-13%	·	·	·	·	·
Cc1nc(N)sc1-c1csc(Nc2ccc(Cl)cn2)n1	-17%	24*	-95%	9%	-83%	48*
Cc1cc(N2CCN(C(=O)c3ccco3)CC2)n2nc(C)c(-c3ccc(Cl)cc3)c2n1	-2%	-2	-2%	4.1µM*	14%	18
COc1ccc(C(=O)NC2CC3CCCC(C2)N3Cc2ccccc2)cc1 (configuration not stated)	4%	3	-2%	-12%	27%	14
COc1cc(OC)cc(C(=O)NC(=S)N(Cc2ccccc2)C(C)C)c1	?	-3	?	?	?	20
Cc1[nH]c2ccccc2c1C(=O)CSc1ccccc1	-16%	28*	4%	35%	?	4
COc1ccc(NC(=S)N2CCCC2c2ccc(OC)c(OC)c2)cc1 (configuration not stated)	-4%	6	·	-40%	-3%	-14
O=c1c2ccccc2nc(-c2cccs2)n1-c1ccccc1	20%	-3	-1%	6%	0%	-11
O=C(Nc1cccc(C(=O)O)c1)/C(=C\c1ccc2c(c1)OCO2)NC(=O)c1ccccc1Cl	2%	-10	-17%	?	?	-22
CN(C)c1ccc(-c2cc(C3C4C=CCCC4(C)C(=O)N3Cc3ccccc3)ccc2F)cc1 (configuration not stated)	·	5	·	·	·	41
COc1cc(/C=C2\CCCc3c2nc2ccccc2c3C(=O)O)cc([N+](=O)[O-])c1O	-23%	-4	20%	26%	14%	-13
CCCCOC(=O)c1ccc(NC(=O)c2c(OC)cccc2OC)cc1	14%	1	0%	10%	-12%	21
O=C(/C=C/c1ccc([N+](=O)[O-])cc1)/C=C/c1ccco1	4.5µM*	38*	3%	-11%	?	73*
COc1cc2nc(N3CCNCC3)nc(N)c2cc1OC	-15%	-1	6%	·	?	9
O=C(c1nc2ccccn2c1CN1CCCC(c2nc3ccccc3o2)C1)N1CCCC1 (configuration not stated)	-4%	0	0%	10%	-27%	-12
COc1cc(OC)c(OC)cc1CN1CCc2nc(N3CCN(c4ncccn4)CC3)ncc2C1	22µM*	·	·	·	·	·
SMILES	Sm TGR inh	CHX counter	NS1 function inh	Pf growth 96h	Pf growth 48h	Shiga inhibitor
Cc1ccc(NC(=O)C2CCCN(c3ncnc4onc(C)c34)C2)cc1Cl (configuration not stated)	3%	·	·	·	·	·
O=C(O)c1cccc(N2C(=O)c3cc([N+](=O)[O-])cc4cc([N+](=O)[O-])cc(c34)C2=O)c1	2µM*	-4	?	-9%	?	-6
CCCCN(C)CCNC(=O)c1cc(=O)[nH]c2ccc(S(=O)(=O)N3CCCCCC3)cc12	1%	·	·	·	·	·
COc1ccccc1N(CC(=O)NC1CCCC1)C(=O)c1cnn(C(C)C)c1	-5%	28*	-4%	-18%	28%	56*
Cc1ccc(Cn2nnnc2CN2CCC(n3nnc4cc(C)ccc43)CC2)cc1	7%	-3	-30%	13µM*	?	26
CCOc1nc(NCCC2=CCCCC2)nc(N2CCOCC2)n1	3%	-2	-15%	4%	11%	10
CNC(=S)N(Cc1ccccc1)Cc1cccnc1	-5%	-3	-4%	13%	-6%	-2
CCOC(=O)C[N+](C)(C)CCOC1CC2CCC1(C)C2(C)C (configuration not stated)	·	0	0%	0%	2.1µM*	18
CC(=O)c1c(C(C)=O)c(C)n(-c2nc(-c3ccc(C)c(C)c3)c(C)s2)c1C	0%	2	-16%	-18%	12µM*	6
Cc1ccc(NC(=O)CNC(=O)Cn2c(C)cc3ccccc3c2=O)cc1F	4%	·	·	·	·	·
O=C(C1CC1)N1CCc2cc(Br)cc(S(=O)(=O)N3CCN(c4cccc(Cl)c4)CC3)c21	8%	·	·	·	·	·
O=C(CCS(=O)NCc1ccccc1)NCc1ccccc1 (configuration not stated)	32µM*	5	-9%	16%	19%	13
O=C(Nc1nnc(C2=COCCO2)o1)c1cccc(F)c1	-2%	11*	-36%	15µM*	?	28
CC(=O)c1sc2nsc(SCCN3CCCC3)c2c1N	-9%	20*	7%	?	?	31
c1ccc(N2CCN(c3ccccc3)C2c2cccnc2)cc1	6%	26*	-6%	482%	3.7µM*	48*
Cc1cccc(CC(=O)NCC(=O)NCc2cc(=O)n(C)c(=O)n2C)c1	-4%	-1	10%	36%	11%	19
O=C(Cn1ccn(-c2ccc(F)c(F)c2)c(=O)c1=O)c1ccc(F)cc1	-3%	·	·	·	·	·
CCCC[N+]12CCC(CC1)C(=C(c1ccccc1)c1ccccc1)C2	-28%	-3	0%	0.74µM*	1.3µM*	-5
Cc1cc(=O)n(CC(=O)Nc2ccc([N+](=O)[O-])cc2)c(-n2nc(C)cc2C)n1	1%	·	·	·	·	·
Cc1ccc(CN2C3CCCC2CC(NC(=O)Nc2cccc(F)c2)C3)cc1 (configuration not stated)	12%	-1	-2%	21%	1.9µM*	-14
Cc1cc(=O)[nH]c(SCCCOc2ccc(F)cc2)n1	8%	27	-9%	?	·	-3
COc1ccc(-c2cn3cccnc3n2)cc1NC(=O)c1c(F)cccc1F	3%	·	·	·	·	·
CCC(=O)OC1C(N(C)C)CC(C)O[C@H]1O[C@H]1[C@H](C)[C@@H](O[C@H]2CC(OC)[C@@H](O)C(C)O2)[C@H](C)C(=O)O[C@@H](CC)[C@](C)(O)[C@@H](O)[C@H](C)C(=O)[C@@H](C)C[C@]1(C)O (some centres not stated)	·	·	·	7.6µM*	-16%	·
COc1ccccc1NC(=S)NNC(=O)c1nn(C)cc1Cl	8%	14	10%	6.6µM*	?	45
